Experiment [1] addresses Cytochrome P450 2D6 (Homo sapiens) (UniProt P10635). Nature of the experiment: Cytochrome P450 Family 2 Subfamily D Member 6 (CYP2D6) small molecule antagonists: luciferase reporter qHTS assay (AID 1671196). Note: nearly all actives have a fitted effect of over 50% in size. The settings on record: P450-Glo CYP2D6 enzyme assay, luciferin luminescence, 1 h; series mostly up to 115 µM. In a few lines: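 Quantitative HTS of Tox21 chemicals against CYP2D6 using a luminescent proluciferin substrate. After NADPH addition, 1 h room-temperature reaction; luminescence recorded 20 min post detection reagent.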

The target in experiment [2] is Cytochrome P450 2C9 (Homo sapiens) (UniProt P11712). Nature of the experiment: Cytochrome P450 Family 2 Subfamily C Member 9 (CYP2C9) small molecule antagonists: luciferase reporter qHTS assay (AID 1671198). Note: nearly all actives have a fitted effect of over 50% in size. The settings on record: P450-Glo CYP2C9 enzyme assay, luciferin luminescence; series mostly up to 115 µM. The procedure, abridged: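 P450-Glo proluciferin substrate with CYP2C9 enzyme; 10 min RT preincubation, then NADPH regeneration 1 h at 37C; luciferin detection reagent 20 min RT, luminescence in relative luminescence units.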

For experiment [3], the target named is Cytochrome P450 1A2 (Homo sapiens) (UniProt P05177). Nature of the experiment: Cytochrome P450 Family 1 Subfamily A Member 2 (CYP1A2) small molecule antagonists: luciferase reporter qHTS assay (AID 1671199). Note: nearly all actives have a fitted effect of over 50% in size. As to conditions: P450-Glo CYP1A2 enzyme, luciferin luminescence, 1 h; series mostly up to 53 µM. The procedure, abridged: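 Quantitative high-throughput format using the P450-Glo CYP1A2 system. Reaction initiated by NADPH regeneration solution, 1 h at room temperature, then stopped with detection reagent; luminescence measured 20 min later.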

In experiment [4] the target is Voltage-gated inwardly rectifying potassium channel KCNH2 (Homo sapiens) (UniProt Q12809). Nature of the experiment: Human Ether-a-go-go-Related Gene (hERG) channel small molecule antagonists: fluorescence cell-based qHTS assay (AID 1671200).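 For activity change, negative = inhibition: hERG-expressing U2OS cells given a thallium stimulus after FluxOR II dye loading.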 Note: nearly all actives have a fitted effect of over 50% in size. As to conditions: hERG-U2OS cells, FluxOR thallium flux fluorescence; series mostly up to 76.8 µM. The procedure, abridged:
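Measured: Tl+ flux via fluorescence (480/540 nm) in hERG-expressing U2OS cells after 1 h dye loading at room temperature.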

Experiment [5] addresses Cytochrome P450 3A4 (Homo sapiens) (UniProt P08684). Nature of the experiment: Cytochrome P450 Family 3 Subfamily A Member 4 (CYP3A4) small molecule antagonists: luciferase reporter qHTS assay (AID 1671201). Note: nearly all actives have a fitted effect of over 50% in size. As to conditions: P450-Glo CYP3A4 enzyme, luciferin luminescence, 1 h; series mostly up to 115 µM. In a few lines: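 Setup: enzyme-substrate mix, compound pin transfer, 10 min RT. Reaction: NADPH regeneration solution, 1 h RT. Readout: detection reagent stops turnover, luminescence measured after 20 min, expressed in relative luminescence units.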

Experiment [6] deals with Cytochrome P450 2C19 (Homo sapiens) (UniProt P33261). Nature of the experiment: Cytochrome P450 Family 2 Subfamily C Member 19 (CYP2C19) small molecule antagonists: luciferase reporter qHTS assay (AID 1671197). Note: nearly all actives have a fitted effect of over 65% in size. The settings on record: P450-Glo CYP2C19 enzyme, luciferin luminescence, 1 h; series mostly up to 52.9 µM. In a few lines:
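P450-Glo CYP2C19 screening system; proluciferin substrate; DMSO compound stocks; 10 min RT preincubation; NADPH regeneration, 1 h at 37C; luciferin detection reagent, 20 min RT; luminescence as RLU.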

Values joined by “and” are separate entries in the source; they are usually repeats but may differ in a detail not shown here. Equal entries are not always repeated. Inconclusive results are not listed. Unmarked numbers belong to inactive results. Active and inactive are the calls of the source. Calls come from the whole dose curve; as a rule, active = well fitted curve in the direction sought with a large enough effect in the repeat runs; inconclusive = weak or mixed curves; inactive = no such curve, though single readings can be large; an effect the other way counts as inactive or inconclusive.
% is set by controls: 0 for no effect and ±100 for the full control effect; potency is the fitted concentration of half-maximal effect.

Sequence of Cytochrome P450 2C9 (Homo sapiens) (P11712 whole entry, looked up): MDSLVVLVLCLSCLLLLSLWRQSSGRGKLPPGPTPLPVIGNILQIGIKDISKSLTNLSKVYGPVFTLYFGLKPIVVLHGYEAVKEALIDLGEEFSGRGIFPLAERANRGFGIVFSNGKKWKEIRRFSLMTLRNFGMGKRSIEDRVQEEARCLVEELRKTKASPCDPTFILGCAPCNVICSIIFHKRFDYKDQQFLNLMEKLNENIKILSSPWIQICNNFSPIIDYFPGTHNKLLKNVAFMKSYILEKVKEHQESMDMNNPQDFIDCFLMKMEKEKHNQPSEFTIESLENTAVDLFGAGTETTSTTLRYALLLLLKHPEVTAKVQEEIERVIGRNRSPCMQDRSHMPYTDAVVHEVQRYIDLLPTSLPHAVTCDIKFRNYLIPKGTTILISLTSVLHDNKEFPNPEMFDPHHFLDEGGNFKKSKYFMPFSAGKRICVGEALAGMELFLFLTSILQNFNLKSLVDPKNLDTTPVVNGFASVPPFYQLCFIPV
Sequence of Voltage-gated inwardly rectifying potassium channel KCNH2 (Homo sapiens) (Q12809 whole entry, looked up): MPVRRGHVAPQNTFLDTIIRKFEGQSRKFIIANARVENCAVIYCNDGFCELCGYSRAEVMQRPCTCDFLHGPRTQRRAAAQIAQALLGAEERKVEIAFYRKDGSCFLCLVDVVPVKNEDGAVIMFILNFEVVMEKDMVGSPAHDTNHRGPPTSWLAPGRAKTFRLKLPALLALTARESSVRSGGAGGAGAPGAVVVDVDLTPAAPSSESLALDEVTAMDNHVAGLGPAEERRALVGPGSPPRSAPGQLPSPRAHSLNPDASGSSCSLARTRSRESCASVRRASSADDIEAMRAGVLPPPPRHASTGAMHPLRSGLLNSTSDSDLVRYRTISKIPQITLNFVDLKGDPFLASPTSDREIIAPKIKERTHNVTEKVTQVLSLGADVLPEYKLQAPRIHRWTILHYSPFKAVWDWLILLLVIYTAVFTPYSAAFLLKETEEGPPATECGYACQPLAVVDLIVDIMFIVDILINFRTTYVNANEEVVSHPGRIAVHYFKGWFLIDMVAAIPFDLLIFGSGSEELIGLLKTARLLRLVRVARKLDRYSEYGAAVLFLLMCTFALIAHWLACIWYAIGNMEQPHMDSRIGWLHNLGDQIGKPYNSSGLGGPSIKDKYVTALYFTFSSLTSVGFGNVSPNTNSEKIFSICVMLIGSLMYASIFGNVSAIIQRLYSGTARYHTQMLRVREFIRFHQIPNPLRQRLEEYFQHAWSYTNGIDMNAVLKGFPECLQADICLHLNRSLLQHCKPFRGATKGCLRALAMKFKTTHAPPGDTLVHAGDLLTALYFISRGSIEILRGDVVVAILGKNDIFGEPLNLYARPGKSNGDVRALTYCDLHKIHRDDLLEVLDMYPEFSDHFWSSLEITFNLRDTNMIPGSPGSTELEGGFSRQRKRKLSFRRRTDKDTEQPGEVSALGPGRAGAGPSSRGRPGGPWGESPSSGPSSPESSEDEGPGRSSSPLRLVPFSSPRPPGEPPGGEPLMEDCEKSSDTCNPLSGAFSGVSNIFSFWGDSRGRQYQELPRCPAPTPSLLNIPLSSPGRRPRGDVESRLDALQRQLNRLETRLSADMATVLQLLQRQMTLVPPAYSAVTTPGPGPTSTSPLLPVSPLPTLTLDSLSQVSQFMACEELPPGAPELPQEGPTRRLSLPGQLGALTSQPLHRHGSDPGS
Sequence of Cytochrome P450 2D6 (Homo sapiens) (P10635 whole entry, looked up): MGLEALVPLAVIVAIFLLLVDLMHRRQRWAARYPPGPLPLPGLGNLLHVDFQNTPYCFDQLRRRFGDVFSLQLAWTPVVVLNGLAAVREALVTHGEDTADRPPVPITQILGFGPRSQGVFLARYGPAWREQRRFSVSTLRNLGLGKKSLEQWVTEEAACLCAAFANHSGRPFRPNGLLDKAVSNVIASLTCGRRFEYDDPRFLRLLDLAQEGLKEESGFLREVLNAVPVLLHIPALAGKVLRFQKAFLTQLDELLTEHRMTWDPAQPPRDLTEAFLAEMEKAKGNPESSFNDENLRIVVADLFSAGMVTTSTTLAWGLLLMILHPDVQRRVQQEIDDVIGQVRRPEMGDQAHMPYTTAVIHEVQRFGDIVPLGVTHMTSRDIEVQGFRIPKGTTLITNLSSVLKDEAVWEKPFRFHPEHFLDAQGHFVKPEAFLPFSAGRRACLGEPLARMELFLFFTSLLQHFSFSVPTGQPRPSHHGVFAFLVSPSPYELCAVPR
Sequence of Cytochrome P450 2C19 (Homo sapiens) (P33261 whole entry, looked up): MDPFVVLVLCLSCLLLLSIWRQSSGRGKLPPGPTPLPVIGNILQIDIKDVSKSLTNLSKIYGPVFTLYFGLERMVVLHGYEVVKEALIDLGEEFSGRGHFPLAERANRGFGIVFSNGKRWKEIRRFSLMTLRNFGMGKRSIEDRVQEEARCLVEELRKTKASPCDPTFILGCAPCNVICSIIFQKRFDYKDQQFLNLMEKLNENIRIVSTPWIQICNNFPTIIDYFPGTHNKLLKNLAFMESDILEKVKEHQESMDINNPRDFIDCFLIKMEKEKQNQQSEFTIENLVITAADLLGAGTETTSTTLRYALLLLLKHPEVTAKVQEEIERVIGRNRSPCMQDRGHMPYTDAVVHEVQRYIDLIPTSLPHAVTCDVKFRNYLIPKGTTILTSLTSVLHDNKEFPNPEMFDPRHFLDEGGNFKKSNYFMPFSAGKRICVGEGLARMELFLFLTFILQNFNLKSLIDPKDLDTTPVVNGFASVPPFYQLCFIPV
Sequence of Cytochrome P450 1A2 (Homo sapiens) (P05177 whole entry, looked up): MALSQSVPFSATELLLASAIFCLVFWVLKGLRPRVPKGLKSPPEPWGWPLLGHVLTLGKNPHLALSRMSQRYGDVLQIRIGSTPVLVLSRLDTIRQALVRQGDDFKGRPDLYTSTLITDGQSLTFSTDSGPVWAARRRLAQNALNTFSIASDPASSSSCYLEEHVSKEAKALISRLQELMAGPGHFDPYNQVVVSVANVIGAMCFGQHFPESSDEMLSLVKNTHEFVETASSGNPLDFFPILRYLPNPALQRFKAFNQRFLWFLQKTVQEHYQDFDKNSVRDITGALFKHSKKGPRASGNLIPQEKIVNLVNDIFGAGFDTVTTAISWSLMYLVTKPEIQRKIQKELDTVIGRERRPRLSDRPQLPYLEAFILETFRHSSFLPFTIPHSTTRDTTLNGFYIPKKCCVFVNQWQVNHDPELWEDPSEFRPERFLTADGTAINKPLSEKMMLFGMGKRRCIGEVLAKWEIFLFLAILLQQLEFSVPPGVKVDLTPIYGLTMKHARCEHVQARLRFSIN
Sequence of Cytochrome P450 3A4 (Homo sapiens) (P08684 whole entry, looked up): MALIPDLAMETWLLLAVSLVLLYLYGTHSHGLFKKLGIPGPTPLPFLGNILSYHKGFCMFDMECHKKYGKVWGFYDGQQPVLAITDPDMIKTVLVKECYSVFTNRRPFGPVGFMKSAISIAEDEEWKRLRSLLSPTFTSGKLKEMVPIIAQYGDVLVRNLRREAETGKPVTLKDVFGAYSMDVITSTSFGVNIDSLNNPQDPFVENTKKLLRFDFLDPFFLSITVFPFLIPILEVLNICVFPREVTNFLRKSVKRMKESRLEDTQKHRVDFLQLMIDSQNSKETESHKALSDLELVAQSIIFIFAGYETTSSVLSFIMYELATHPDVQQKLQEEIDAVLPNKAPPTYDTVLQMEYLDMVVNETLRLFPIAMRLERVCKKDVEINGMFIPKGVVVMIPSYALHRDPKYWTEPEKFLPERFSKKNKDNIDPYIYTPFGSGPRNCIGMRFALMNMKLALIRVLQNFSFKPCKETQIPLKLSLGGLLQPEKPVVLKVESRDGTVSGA

With `CCc1ccc(O)c(OC)c1`, the Potency result in experiment [1], in experiment [2], in experiment [4] and in experiment [5] was “inactive” each time. Besides, the Potency in experiment [3] was 31.7 µM (active).

On to `CN(C(=O)c1c(O)c2ccccc2n(C)c1=O)c1ccccc1`, for which the Potency entry in experiment [1], in experiment [6], in experiment [3], in experiment [4] and in experiment [5] was “inactive” in each case.

As for `COC(C)(C)CCCC(C)CC=O` (stereo not given), the Potency entry in experiment [1], in experiment [6], in experiment [3], in experiment [4] and in experiment [5] was “inactive” throughout.

Consider `O=C1CCCC(=O)C1`, for which the Potency result in experiment [1], in experiment [6], in experiment [4] and in experiment [5] was “inactive” in each case.

With `CC(=O)c1ccccc1O`, the Potency result in experiment [1], in experiment [6], in experiment [3] and in experiment [5] was “inactive” throughout.

`COC(=O)NN`: the Potency entry in experiment [1], in experiment [2], in experiment [3] and in experiment [4] was “inactive” throughout.

Turning to `O=C(c1ccccc1)C1CCCCC1`, the Potency result in experiment [1] and in experiment [5] was “inactive” in each case. Moreover, the Potency was 71 µM (active) in experiment [6] and 44.8 µM (active) in experiment [3].

As to `COc1ccc2c(c1)c(CC(=O)OCC(=O)O)c(C)n2C(=O)c1ccc(Cl)cc1`, the Potency result in experiment [1], in experiment [6], in experiment [3], in experiment [4] and in experiment [5] was “inactive” throughout.

As to `OC1CCCCC1c1ccccc1` (stereo not given), the Potency result in experiment [1], in experiment [3] and in experiment [4] was “inactive” throughout. The Potency in experiment [6] was 79.6 µM (active).

With `CC(=O)OCC(=O)[C@@]1(O)CC[C@H]2[C@@H]3CCC4=CC(=O)CC[C@]4(C)[C@H]3C(=O)C[C@@]21C`, the Potency in experiment [1] was 2.45 µM (active). Moreover, the Potency result in experiment [6], in experiment [3] and in experiment [4] was “inactive” throughout.

As to `Nc1c[n+](N2CCOCC2)no1`, the Potency result in experiment [1], in experiment [6], in experiment [3], in experiment [4] and in experiment [5] was “inactive” each time.

Take `O=C(O)c1ccccc1OP(=O)(O)O`: the Potency result in experiment [6], in experiment [2], in experiment [4] and in experiment [5] was “inactive” each time. For the same compound, in experiment [3], the Potency was 27.5 µM (active).

Regarding `CCOC(=O)c1c(C)n(C)c2ccc(O)cc12`, the Potency in experiment [6] is 7.76 µM (active); in experiment [3], 0.512 µM (active). Besides, the Potency entry in experiment [4] was “inactive”.

As to `CC(=O)OC/C=C(\C)CC/C=C(\C)CCC=C(C)C`, the Potency is 20 µM (active) and 71 µM (active) in experiment [6]; 35.6 µM (active) in experiment [2]; 10 µM (active) in experiment [5]. The Potency result in experiment [3] and in experiment [4] was “inactive” throughout.

As for `COc1ccc(CCN(C)CCCC(C#N)(c2cc(OC)c(OC)c(OC)c2)C(C)C)cc1OC` (stereo not given), the Potency result in experiment [6] and in experiment [3] was “inactive” in each case. In experiment [4], the Potency is 7.56 µM (active).

Take `O=C1CCCCCCCCCCCN1`: the Potency result in experiment [1] and in experiment [4] was “inactive” each time. For the same compound, the Potency was 70.9 µM (active) in experiment [3]; 3.55 µM (active) and 7.96 µM (active) in experiment [5].

In the case of `Cc1nc2c([nH]1)c(=O)n(C)c(=O)n2Cc1ccco1`, the Potency result in experiment [6], in experiment [2], in experiment [4] and in experiment [5] was “inactive” throughout.

For `NS(=O)(=O)c1cc2c(cc1Cl)NC(C1CC3C=CC1C3)NS2(=O)=O` (stereo not given), in experiment [2], the Potency is 12.3 µM (active). Also, the Potency result in experiment [4] is “inactive”.

Take `C[N+](C)(C)CC(O)CC(=O)[O-]` (stereo not given): the Potency result in experiment [6], in experiment [2], in experiment [3], in experiment [4] and in experiment [5] was “inactive” throughout.

For `Nc1c2c(nc3ccccc13)CCCC2O` (stereo not given), the Potency entry in experiment [6], in experiment [2], in experiment [4] and in experiment [5] was “inactive” each time. The Potency in experiment [3] was 15.5 µM (active).

Take `CCN(Cc1ccncc1)C(=O)C(CO)c1ccccc1` (stereo not given): the Potency result in experiment [4] was “inactive”.

In the case of `CCCCCCCCS(=O)(=O)Cl`, the Potency result in experiment [6], in experiment [3], in experiment [4] and in experiment [5] was “inactive” throughout. For the same compound, the Potency in experiment [2] is 32 µM (active).

`NCCc1cnc[nH]1`: the Potency entry in experiment [4] was “inactive”.

`Cn1c(N)c(N=O)c(=O)n(C)c1=O`: the Potency in experiment [6] was 58.2 µM (active). For the same compound, the Potency result in experiment [2], in experiment [3], in experiment [4] and in experiment [5] was “inactive” throughout.

Take `CCc1cccc2c(CCO)c[nH]c12`: the Potency in experiment [6] was 17.4 µM (active); in experiment [3], 7.76 µM (active).

On to `O=Cc1cccc([N+](=O)[O-])c1`, for which the Potency result in experiment [6], in experiment [2] and in experiment [4] was “inactive” each time. In addition, in experiment [3], the Potency was 39.7 µM (active).

For the compound `c1ccc([C@H]2CN3CCSC3=N2)cc1`, the Potency entry in experiment [6], in experiment [2], in experiment [4] and in experiment [5] was “inactive” each time.

Regarding `CS(=O)(=O)O`, the Potency result in experiment [6], in experiment [2] and in experiment [4] was “inactive” throughout. The Potency in experiment [3] was 31.9 µM (active).

Take `Cc1cccn2c(=O)c(-c3nnn[nH]3)cnc12`: the Potency entry in experiment [6] was “inactive”. The activity change, negative = inhibition in experiment [2] is -1.3% [at 23.6 µM]; in experiment [4] it was 0.271% [at 15.8 µM]; in experiment [5], 2.55% [at 23.6 µM].

The values are drawn from PubChem BioAssay (Tox21).
